Measurements from the supplement of paper PMC7366291.
Counter-ions that a name gives are not always drawn. ± gives the standard deviation or the standard deviation of the averaged measurements.

Legend:
Details in all cases: 25 µM; exposure: 24-48 hpf
[1] = system: Danio rerio Tg(wt1b:EGFP) embryo, pronephros; assay: glomerular separation, fold change vs DMSO control; higher = glomeruli further apart (abnormal)
In short: (§1)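 From 24 to 48 hpf, at 28.5°C, dechorionated Tg(wt1b:EGFP) zebrafish embryos sat in HEPES-buffered E3 with 0.003% PTU carrying 25 μM compound and 0.5% DMSO. Their pronephroi were imaged dorsally in 96-well plates filled with agarose, using 470 nm light and 10 z-slices. A Fiji macro measured distances and angles between 16 reference points that were set manually on maximum projections, and any value more than 2 SD from its feature mean was excluded. Features are expressed as fold change relative to the mean of DMSO-treated embryos imaged on the same day.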

[2] = system: Danio rerio Tg(wt1b:EGFP) embryo, pronephros; assay: glomerular width (mean of left and right), fold change vs DMSO control; higher = wider glomerulus
In short: as §1

[3] = system: Danio rerio Tg(wt1b:EGFP) embryo, pronephros; assay: fraction of imaged embryos annotated as normal kidney; higher = less nephrotoxic; extreme values may be limits of the assay
In short: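 Dechorionated Tg(wt1b:EGFP) zebrafish embryos were exposed in 12-well plates to 25 μM compound in 0.5% DMSO, 5 mM HEPES-buffered E3 with 0.003% PTU, from 24 to 48 hpf at 28.5°C. Tricaine-anaesthetised larvae were oriented dorsally in agarose-filled 96-well plates, and pronephroi were imaged by widefield fluorescence (470 nm, 10 z-slices). Each embryo was manually annotated from maximum projections. The read-out is the fraction of embryos per treatment assigned to the normal-kidney category.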

[4] = system: Danio rerio Tg(wt1b:EGFP) embryo, pronephros; assay: pronephric angle neck segment to proximal convoluted tubule (mean of left and right), fold change vs DMSO control; higher = larger pronephric angle
In short: as §1

SMILES | glomerular separation [1] | glomerular width [2] | fraction of imaged embryos annotated as normal kidney [3] | pronephric angle neck segment [4]
CNCC(O)c1ccc(O)c(O)c1 (stereo not drawn) [Racepinephrine hydrochloride] | 0.935 ± 0.21 | 0.946 ± 0.011 | 0.667 | 0.998 ± 0.035
COc1ccc2[nH]c([S+]([O-])Cc3ncc(C)c(OC)c3C)nc2n1 (stereo not drawn) [Tenatoprazole] | 1.61 ± 0.86 | 0.93 ± 0.064 | 0.917 | 1.17 ± 0.069
COc1cc(Cc2cnc(N)nc2N)cc(OC)c1OC [Trimethoprim] | 1.48 ± 0.76 | 0.986 ± 0.013 | 0.727 | 1.05 ± 0.063
Cc1cc2cc3c(C)cc(=O)oc3c(C)c2o1 [Trioxsalen] | 0.97 ± 0.24 | 1.019 ± 0.01 | 0.917 | 1.03 ± 0.049
NC(=O)OCC(O)COc1ccc(Cl)cc1 (stereo not drawn) [Chlorphensin carbamate] | 0.973 ± 0.47 | 0.982 ± 0.071 | 0.833 | 1.12 ± 0.099
NC(=O)OCC(COC(N)=O)c1ccccc1 [Felbamate] | 0.918 ± 0.32 | 1.05 ± 0.031 | 0.833 | 1.01 ± 0.013
CC1=C(CC(=O)O)c2cc(F)ccc2/C1=C\c1ccc([S+](C)[O-])cc1 (stereo not drawn) [Sulindac] | 0.735 ± 0.15 | 0.8774 ± 0.0075 | 0.667 | 1.0374 ± 0.00064
COc1cc(C(=O)NS(=O)(=O)c2ccccc2C)ccc1Cc1cn(C)c2ccc(NC(=O)OC3CCCC3)cc12 [Zafirlukast] | 0.957 ± 0.46 | 0.9694 ± 0.0078 | 1 | 1.09 ± 0.065
Clc1cccc(Cl)c1NC1=NCCN1 [Clonidine hydrochloride] | 0.954 ± 0.35 | 1.001 ± 0.0053 | 0.583 | 0.96 ± 0.067
COc1ccc2c3c1O[C@H]1C[C@@H](O)C=C[C@@]31CCN(C)C2 [Galanthamine hydrobromide] | 1.08 ± 0.38 | 1.04 ± 0.0055 | 0.917 | 0.964 ± 0.029
COc1cc(C)nc(-n2nc(C)cc2OC)n1 [Epirizole] | 1.39 ± 0.73 | 0.957 ± 0.021 | 0.75 | 1.03 ± 0.027
CC(N)C12CC3CC(CC(C3)C1)C2 (stereo not drawn) [Rimantadine Hydrochloride] | 0.846 ± 0.35 | 0.967 ± 0.064 | 0.917 | 1.04 ± 0.04
CC#C[C@]1(O)CC[C@H]2[C@@H]3CCC4=CC(=O)CCC4=C3[C@@H](c3ccc(N(C)C)cc3)C[C@@]21C [Mifepristone] | 0.949 ± 0.33 | 1.15 ± 0.027 | 0.75 | 1.0508 ± 0.001
COC(=O)Nc1nc2cc(C(=O)c3ccccc3)ccc2[nH]1 [Mebendazole] | 4.75 ± 1.7 | 0.552 ± 0.014 | 0 | 1.91 ± 0.057
CC1(C)S[C@@H]2[C@H](NC(=O)[C@H](N)c3ccccc3)C(=O)N2[C@H]1C(=O)O [Ampicillin trihydrate] | 0.924 ± 0.41 | 1.03 ± 0.016 | 0.917 | 1.03 ± 0.025
CCCNC(C)(C)COC(=O)c1ccccc1 [Meprylcaine hydrochloride] | 1.08 ± 0.26 | 0.936 ± 0.03 | 1 | 0.9842 ± 0.0035
O=C(O)Cc1sc(-c2ccccc2)nc1-c1ccc(Cl)cc1 [Fentiazac] | 6.56 ± 3.2 | 0.503 ± 0.018 | 0 | 1.75 ± 0.059
CCN1CCN(C(=O)N[C@@H](C(=O)N[C@@H]2C(=O)N3[C@@H]2SC(C)(C)[C@@H]3C(=O)O)c2ccccc2)C(=O)C1=O [Piperacillin sodium salt] | 1.07 ± 0.47 | 0.991 ± 0.063 | 0.667 | 1.01 ± 0.046
O=C(O)CCNC(=O)c1ccc(/N=N/c2ccc(O)c(C(=O)O)c2)cc1 [Balsalazide Sodium] | 0.832 ± 0.29 | 1.03 ± 0.012 | 0.833 | 1.08 ± 0.012
Nc1ncnc2c1ncn2[C@@H]1O[C@H](CO)[C@@H](O)[C@@H]1O [Vidarabine] | 1.29 ± 0.56 | 1.06 ± 0.023 | 0.583 | 1.03 ± 0.074
COc1cc2nc(N3CCN(C(=O)C4CCCO4)CC3)nc(N)c2cc1OC (stereo not drawn) [Terazosin hydrochloride] | 0.764 ± 0.26 | 1.04 ± 0.027 | 0.833 | 0.9878 ± 0.0069
CN(C)CCOC(c1ccccc1)c1ccccc1.Cn1c(=O)c2[nH]c(Cl)nc2n(C)c1=O [Dimenhydrinate] | 1.31 ± 0.54 | 1.05 ± 0.054 | 0.917 | 1.029 ± 0.0072
CC(=O)Oc1cc(C(C)C)c(OCCN(C)C)cc1C [Moxisylyte hydrochoride] | 0.853 ± 0.24 | 1.03 ± 0.0053 | 0.917 | 0.977 ± 0.068
Cn1cnc([N+](=O)[O-])c1Sc1ncnc2[nH]cnc12 [Azathioprine] | 1.2 ± 0.26 | 1.02 ± 0.042 | 0.833 | 0.994 ± 0.015
OCCOCCN1CCN(C2=Nc3ccccc3Sc3ccccc32)CC1 [Quetiapine hemifumarate] | 0.872 ± 0.15 | 1.07 ± 0.066 | 0.917 | 0.98617 ± 0.00072
Cc1c(N(C)C)c(=O)n(-c2ccccc2)n1C [Amidopyrine] | 0.645 ± 0.17 | 1 ± 0.0092 | 0.917 | 1.01 ± 0.033
CCN(CC)CCCC(C)Nc1ccnc2cc(Cl)ccc12 (stereo not drawn) [Chloroquine diphosphate] | 1.16 ± 0.51 | 0.959 ± 0.049 | 1 | 0.991 ± 0.019
